In PubChem BioAssay (NCI) one finds growth data, which are given here for 14 compounds.

Each structure is given as a SMILES string. The panel holds about 83,000 compounds, 20% with a hit somewhere; the sample as a whole holds those more often.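 Step 1: grow cells in 96-well plates. Step 2: add test compound at a single concentration. Step 3: incubate 48 h. Step 4: record percent growth.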 Values without a mark were called inactive. Active and inactive are the calls of the source. How the source made its calls: active means growth percent below 10; inactive means the rest.

Assay in all cases: NCI-60 one-dose screen, 48 h (100 = growth as untreated, 0 = no growth, -100 = all killed)
What all share (details): 10 µM unless noted

Test [1] deals with NCI-H23 lung.
Test [2] relates to NCI-H226 lung.
The subject of test [3] is NCI-H322M lung.
The subject of test [4] is HOP-62 NSCLC.
Test [5] deals with NCI-H460 lung.
For test [6], the system named is HOP-92 NSCLC.
For test [7], the system named is NCI-H522 lung.
In test [8] the test system is A549/ATCC NSCLC.
For test [9], the system named is COLO 205 colon.
Test [10] relates to 786-0 renal.

As for `CCCCOc1ccc(/C=C2/SC(N3CCCC3)=NC2=O)cc1`, the growth in test [1] was 98.8%; in test [2], 85.5%; in [3], 98.8%; in test [4] it was 99.3%; in test [5] it was 99%; in [6], 86.8%. Further, the growth was 82.4% in [7], 94.7% in test [8] and 104% in test [9].
`Cc1ccc(C(=O)C2=Cc3cc4ccccc4n3Cc3cnnn32)cc1`: the growth in test [1] is 100%; in test [2] it was 98.1%; in [3], 95.9%; in test [4], 87.4%; in [5], 108%; in test [6], 86%. For the same compound, the growth in test [7] is 64.5%; in test [8] it was 99.2%; in test [10] it was 94.6%; in test [9] it was 111%.
Regarding `COc1cc(-c2nn(-c3cccc(NC(=O)Nc4cc(C(F)(F)F)cc(C(F)(F)F)c4)c3)cc2-c2ccncc2)ccc1Cl`, the growth in test [1] was -3.3% (active); in test [2], 8.68% (active); in [3] it was 26.1%; in test [4], -77.6% (active); in test [5] it was -49.7% (active); in test [6], -50.2% (active). The growth was -34.4% (active) in test [7], -23.8% (active) in test [8], -71.1% (active) in test [10] and -98.7% (active) in test [9].
`O=C(Nc1cccc(-n2cc(-c3ccncc3)c(-c3ccc(Cl)c(O)c3)n2)c1)Nc1cccc(C(F)(F)F)c1`: the growth in test [1] is 14.6%; in test [2] it was 35.1%; in [3], 48.2%; in test [4] it was 38.1%; in test [5], 7.29% (active); in test [6], -17.7% (active). Moreover, the growth in [7] was -10.8% (active); in test [8] it was 5.74% (active); in test [10], 34.4%; in [9], 94.2%.
On to `O=C1CS/C(=N\Nc2cc(=O)[nH]c3ccccc23)N1c1ccccc1`, for which the growth in test [1] is 96.4%; in [2], 95.6%; in test [3], 99.3%; in [4], 86.6%; in [5] it was 100%; in [6] it was 65.1%. Further, the growth was 76.2% in test [7], 97.2% in test [8] and 105% in test [9].
As for `CC(=O)Oc1cccc(S(=O)(=O)n2cc(C(=O)C(=O)Nc3ccncc3)c3ccccc32)c1`, the growth in test [1] was 62.6%; in test [2] it was 73.6%; in test [3] it was 92.3%; in [4] it was 87.2%; in test [5] it was 82.1%; in test [6], 70.5%. For the same compound, the growth in test [7] is 63.9%; in test [8], 72.7%; in test [10], 91.2%; in [9] it was 100%.
Regarding `O=C(O)/C=C/C(=O)c1ccc(Cl)cc1`, the growth in test [1] is 116%; in test [2], 113%; in [3], 104%; in [4], 112%; in test [5] it was 112%; in test [6], 119%. Besides, the growth in [7] is 80.4%; in test [8], 95.3%; in test [10], 105%; in test [9] it was 120%.
As to `CCNc1nc(S(=O)(=O)CC)nc2ccccc12`, the growth in test [1] is 103%; in test [2] it was 102%; in test [3] it was 104%; in test [4], 96.1%; in test [5], 101%; in test [6] it was 104%. The growth in test [7] is 81.8%; in test [8], 105%; in test [10], 101%; in [9], 114%.
With `CN1CCN(CCCOc2ccc3nc(Nc4ccc(Cl)c(C(F)(F)F)c4)ccc3c2)CC1`, the growth was 67.3% in test [1]; 88.9% in test [2]; 53.6% in test [3]; 57.8% in test [4]; 44.4% in test [5]; 43% in test [6]. For the same compound, the growth was 90.2% in [7], 55.3% in test [8], 68.6% in test [10] and -40.7% (active) in [9].
`CC(C)C(C(=O)NCCN1CCOCC1)N1C(=O)/C(=C/c2ccc(Br)cc2)SC1=S` (configuration not stated): the growth in test [1] was 98.4%; in [2] it was 107%; in [3], 100%; in [4] it was 104%; in test [5] it was 101%; in test [6] it was 104%. The growth in test [7] was 95.9%; in test [8] it was 102%; in test [9], 111%.
Turning to `COC(=O)c1cc2cc(-c3ccc(OC)cc3)cnc2[nH]1`, the growth in test [1] was 36.8%; in [2] it was 45.1%; in test [3], 50.4%; in test [4], 50.3%; in test [5], 6.52% (active); in test [6], 0.19% (active). Besides, the growth in test [7] was -52.2% (active); in [8], 24.9%; in test [10] it was 37.1%; in test [9] it was 0.277% (active).
In the case of `ClC(Cl)c1nc(-c2ccccc2)nc2cc(-c3ccccc3)nn12`, the growth in test [1] was 51.5%; in [2], 89.9%; in test [3], 96.6%; in [4], 44.4%; in [5], 74.9%; in [6], 62.8%. The growth in test [7] is 97.1%; in test [8], 46.1%; in test [10] it was 80.1%; in test [9], 59.5%.
Take `CC(C)(C)Nc1c(-c2cccs2)nc2ncccn12`: the growth in [1] is 96.6%; in [2], 90.6%; in test [3], 98.7%; in [4], 104%; in [5], 102%; in test [6], 98.8%. Also, the growth in [7] was 80.3%; in [8], 98.1%; in test [10] it was 104%; in test [9] it was 110%.
In the case of `COc1ccc(C2NN=C3c4ccccc4CCC32)cc1` (configuration not stated), the growth is 67.7% in test [1]; 73.5% in test [2]; 104% in test [3]; 67.3% in test [4]; 56.3% in test [5]; 67.5% in test [6]. Moreover, the growth is 47.2% in test [7], 68.1% in test [8], 91.3% in test [10] and 78.4% in [9].
